# Records with an inconclusive call do not appear. Activity calls are given as the source filed them. Calls follow the shape of the dose curve; as a rule, active = well fitted inhibition curve with a large enough effect in the signal ratio in the repeat runs (not every such curve was filed as active); inconclusive = weak or mixed curves; inactive = flat fitted curve, though single readings scatter; the % refers to the signal ratio.
# Experiment: qHTS assay to identify small molecule antagonists of the TGF-beta/Smad signaling pathway (AID 1346924)
# Settings: SBE-bla HEK293T, TGF-beta/Smad reporter, beta-lactamase ratio
# Source text: U.S. Tox21 Program National Center for Advancing Translational Sciences [NCATS] NIH Chemical Genomics Center [NCGC] U.S. Environmental Protection Agency [EPA] National Institutes of Environmental Health Sciences [NIEHS] National Toxicology Program [NTP] U.S. Food and Drug Administration [FDA] Tox21 Assay Overview: Transforming growth factor beta (TGF-beta) superfamily consists of a large number of structurally related dimeric proteins that act as hormones or local mediators in regulating a wide range of biological functions. This superfamily includes TGF-betas themselves, the bone morphogenetic proteins (BMPs) and the activins. These ligands induce oligomerization of serine/threonine receptor kinases and phosphorylate the cytoplasmic signaling molecules of Smad protein family. CellSensor SBE-bla HEK 293T cell line (Life Technologies, Carlsbad, CA), responsive to TGF-beta was used to screen Tox21 10K compound library for identification of agonists/antagonists of the Smad signaling pathway. […]
# Tox21 Assay Protocol Summary: SBE-bla HEK 293T cells were dispensed at 4,000/well in 5 uL of assay medium into black wall/clear-bottom 1536-well plates using a Multidrop Combi (ThermoFisher Scientific, Waltham, MA) dispenser. […] Fluorescence intensity (405 nm excitation, 460 nm and 530 nm emissions) was measured using an Envision plate reader (PerkinElmer, Shelton, CT).
# Potency is read from the fitted curve at half-maximal effect.
row,SMILES,Potency
1,CCCCCCCCCCCC[N+](C)(C)CCOc1ccccc1,50.9 µM (active)

# From PubChem BioAssay (Tox21)
